Shown are actives, neighbours in structure and some others; about 8.3% of the full set was active somewhere.
Giardia kill: kills Giardia lamblia; Giardia lamblia trophozoite viability; activity change, % at 7.66 µM, hits read low; hit rate 0.15% among 340,000; in the data active = activity change below about -80%; inconclusive = between about -30% and that limit;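 also: parasites exposed to compound for two days anaerobically before the ATP read; % is scaled to controls: 0 for no effect and ±100 for the full control effect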
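Media and compound were dispensed first, then trophozoites at 100 cells/well; plates sat 48 hrs at 37 deg C without oxygen before ATP luminescence reagent was added and read after 15-30 min at room temperature.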
BCR signal inh: chronic active BCR signaling inhibition. ABC-DLBCL IkBa-CBG/CBR reporter, luminescence ratio, 4 h. Potency, µM (top dose mostly 46.1 µM), inactives show top-dose activity change, negative = inhibition, actives largely listed as inhibitors. hit rate 0.05% among 340,000. AID 493014; active = well fitted inhibition curve with a large enough effect in the signal ratio, with a control signal flat, not every such curve was filed as active; inconclusive = small, poorly fitted or top-dose-only effect, or effect the other way, or a change in a side signal; the % refers to the signal ratio;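 also: potency is read from the fitted curve at half-maximal effect; plate controls were basal doxycycline-induced cells for no effect and cells given 10 µM MG132 for full effect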
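Cell line TMD8 (human ABC DLBCL), stably expressing tet-inducible CBG68-IkBa fusion and CBR; IMDM/0.5% FBS; cpd up to 46 uM; dox induction, 4 h, 37C/5% CO2; dual luminescence; green/red ratio; MG132 control.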
VP16 counter: Gal4-VP16 reporter inhibition counter-screen; Drosophila S2 Gal4-VP16 UAS-luciferase, luminescence, 20 h; Potency, µM (top dose mostly 53.6 µM), without a hit: at the highest dose activity, negative = inhibition, hits mostly inhibitors; hit rate 3.5% among 310,000; AID 2546;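 also: Gal4-VP16 expression switched on by copper sulfate through the metallothionein promoter; potency is read from the fitted curve at half-maximal effect; % is scaled to controls: 0 for no effect and ±100 for the full control effect; nearly all actives have a fitted effect of over 50% in size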
RORgamma inh: inhibitors of mouse ROR gamma transcriptional activity; P51450; Drosophila S2 Gal4-RORgamma UAS-luciferase reporter, 20 h; Potency, µM (titrated, usually from 53.6 µM), for inactives: at the top dose activity change, negative = inhibition, most hits filed as inhibitors; hit rate 5.4% among 310,000; AID 2551; also: potency is read from the fitted curve at half-maximal effect; % is scaled to controls: 0 for no effect and ±100 for the full control effect; nearly all actives have a fitted effect of over 60% in size
Target sequence (P51450 whole entry, looked up, the tested form may be a part): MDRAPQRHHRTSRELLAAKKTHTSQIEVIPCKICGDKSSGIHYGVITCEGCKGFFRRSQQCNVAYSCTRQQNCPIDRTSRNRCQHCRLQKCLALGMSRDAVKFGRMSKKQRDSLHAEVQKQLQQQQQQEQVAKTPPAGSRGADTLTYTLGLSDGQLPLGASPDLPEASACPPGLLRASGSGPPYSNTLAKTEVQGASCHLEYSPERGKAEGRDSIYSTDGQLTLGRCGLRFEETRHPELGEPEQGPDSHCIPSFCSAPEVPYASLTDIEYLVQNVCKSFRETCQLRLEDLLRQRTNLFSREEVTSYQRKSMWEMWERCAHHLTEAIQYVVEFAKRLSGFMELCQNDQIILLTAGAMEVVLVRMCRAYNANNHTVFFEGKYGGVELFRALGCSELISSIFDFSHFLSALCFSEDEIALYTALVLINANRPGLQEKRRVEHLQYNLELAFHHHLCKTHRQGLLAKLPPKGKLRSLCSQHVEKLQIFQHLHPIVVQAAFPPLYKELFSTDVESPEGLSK
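Drosophila Schneider cells stably carrying a metallothionein-driven Gal4 DBD–ROR gamma fusion and a UAS-Photinus luciferase reporter were exposed to compound for 1 hr, then induced with copper sulfate (700 uM final) for 20 hr at ambient temperature before luminescence reading.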
MCF10A rereplic: inducers of DNA re-replication in MCF 10A breast cells; Potency, µM (titrated, usually from 46.1 µM), for the others: top-dose activity, positive = re-replication, actives largely listed as activators; hit rate 2.9% among 350,000; MCF 10A DNA re-replication, Hoechst nuclear intensity, 48 h; AID 624296; also: potency is read from the fitted curve at half-maximal effect; % of control where 0% means no effect; nearly all actives have a fitted effect of over 50% in size
SW480 rereplic: DNA re-replication induction in SW480 cells; SW480 DNA re-replication, Hoechst DNA content imaging, 48 h; Potency, µM (series often up to 46.1 µM), for the others: at the highest dose re-replication activation, actives largely listed as activators; hit rate 1.8% among 340,000; AID 624297; also: potency is read from the fitted curve at half-maximal effect; % of control where 0% means no effect; nearly all actives have a fitted effect of over 55% in size
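Cells (250 per well) received 23 nL compound or DMSO by pin tool and were kept 48 hr at 37 C, 5% CO2. Nuclei were then stained with Hoechst for 40 min and scanned for DNA content.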
* = called active by the depositor; ? = inconclusive; nt = not tested or not shown; [ ] = dose if it differs, or a comment. Unless noted, calls follow the shape of the dose curve; as a rule, active = well fitted curve in the direction sought with a large enough effect; inconclusive = small, poorly fitted or top-dose-only effect, or another doubt; inactive = no such curve, though single readings can be large; an effect the other way counts as inactive or inconclusive.

SMILES | Giardia kill | BCR signal inh | VP16 counter | RORgamma inh | MCF10A rereplic | SW480 rereplic
CCOc1ccc(OCc2cccc(C(=O)N3CCCC3)c2)cc1 | -7.6 | -20.8% | -0.3% | ? | 4.9% | -1.6%
CN(C)c1nc(C(=O)NN)nc(N(C)C)n1 | -0.3 | ? | -1.4% | -36.0% | 3.66µM* | 16.0%
CNc1cc(-c2ccccc2C(F)(F)F)ncn1 | nt | nt | -1.9% | 7.2% | nt | nt
O=C(/C=C/Nc1ccc(F)cc1F)c1cccs1 | -23.6 | ? | 2.51µM* | 1.58µM* | 0.0% | nt
NS(=O)(=O)c1ccc(N2N=C(c3ccc(Br)cc3)CC2c2ccc(F)cc2)cc1 (configuration not stated) | -2.9 | ? | ? | ? | 1.84µM* | ?
Cc1ccc(-c2cc(C(=O)NC3=NCCS3)c3ccccc3n2)cc1C | -2.3 | ? | 11.2µM* | 10µM* | 25.4% | 16.5%
COc1ccc(C(=O)/C=C/Nc2cccc(O)c2)cc1 | 15.2 | ? | 2µM* | 10µM* | 0.0% | -7.4%
Cc1cc(NS(=O)(=O)c2ccc(NC(=O)c3c(F)c(F)c(F)c(F)c3F)cc2)nc(C)n1 | 7.4 | 0.0% | 0.3% | -18.4% | ? | 0.2%
Cc1nn(Cc2ccccc2)c(Cl)c1C(=O)NCc1ccco1 | -14.1 | 2.3% | -5.8% | 10.0% | -1.5% | -0.1%
Cc1ccc(-c2nc(NCC3CCCO3)sc2C)cc1 (configuration not stated) | 13.9 | 4.6% | -9.9% | 11.2µM* | 10.0% | -12.7%
Cc1ccccc1S(=O)(=O)Cc1ccc(C(=O)NC2CCCCC2C)o1 (configuration not stated) | -14.6 | -0.2% | 16.7% | 5.1% | 18.7% | -8.5%
CN1CCC(=NNC(=O)c2cc(-c3ccc(Cl)cc3)n[nH]2)CC1 | -10.9 | ? | -2.1% | 22.7% | 18.4µM* | -51.9%
CCOc1ccc(NS(=O)(=O)c2cnc(Cl)c(Cl)c2)cc1 | 24.4 | ? | 5.0% | 9.2% | 4.11µM* | ?
CC(=O)C1=C(S(=O)(=O)c2ccc(C)cc2)CS(=O)(=O)C1 | -6.1 | ? | 6.3%[10 µM] | ? | 14.6µM* | 14.6µM*
O=S(=O)(/N=C(/Sc1ccc(Cl)cc1)c1ccccc1)c1ccccc1 | -1.8 | nt | nt | nt | nt | nt
CSc1cccc(NC(=O)/C=C/c2cccc(Cl)c2)c1 | -14.3 | ? | -8.1% | 31.2% | 9.8% | -60.3%
CC(=O)c1ccc(-c2cccc(C3C4C=CCCC4(C)C(=O)N3Cc3ccccc3)c2)cc1 (configuration not stated) | -29.2 | nt | -4.1% | -37.5% | nt | nt
CC(C)CC(=O)Nc1cc2c3c(c1)C(C)C(=O)N3CCC2 (configuration not stated) | ? | 1.6% | 18.6% | -21.6% | -1.8% | 1.7%
c1ccc2c(C3=NNC(=NC4CC4)SC3)c[nH]c2c1 | 30.6 | -14.7% | 10µM* | 10µM* | 6.3% | -1.2%
COc1ccccc1C(CCNS(=O)(=O)c1ccc(C)cc1)c1ccco1 (configuration not stated) | -12.6 | -4.7% | -11.2% | ? | 13µM* | -110.3%
CC1CC(C)(C)NC(=S)N1CCCC(=O)Nc1ccc(F)cc1 (configuration not stated) | -2.2 | 1.1% | ? | 12.6µM* | 4.8% | -2.7%
Cc1cc(=O)oc(C)c1C(=O)Nc1cccnc1Cl | 9.3 | -7.5% | -10.3% | -14.9% | -0.4% | -12.2%
CCOc1ccc(NC(=O)c2c(NC(=O)CN3CCCC3)sc3c2CCC3)cc1 | 15.4 | -2.5% | 4.47µM* | 4.47µM* | 14.2% | 2.4%
COc1ccc(NC(=S)NC(=O)/C=C/c2ccco2)cc1 | -6.5 | ? | -18.8% | -3.1% | ? | 13.3%
Cn1c(=O)c2c(nc(NCCOc3ccc(F)cc3)n2C)n(C)c1=O | -7.9 | 17.6% | -2.2% | -9.7% | -1.5% | -2.3%
SMILES | Giardia kill | BCR signal inh | VP16 counter | RORgamma inh | MCF10A rereplic | SW480 rereplic
S=C(NCc1ccc(Cl)cc1)Nc1ccccc1 | 6.4 | -7.3% | 3.55µM* | 2.24µM* | -26.9% | 0.9%
Cc1ccc(-n2c(C)nc3c(cnn3-c3ccc(F)cc3)c2=O)cc1 | 15.6 | -9.3% | 8.91µM* | -23.3% | 29.8% | -2.5%
CCCCN(CCCC)CCNC(=O)CSCc1ccc(C)cc1 | -4.8 | 5.5% | -0.2% | 0.1% | ? | -2.3%
CSCCC(NS(=O)(=O)c1ccccc1)C(=O)Nc1nccs1 (configuration not stated) | -9.0 | 1.9% | nt | nt | -14.1% | -61.8%
CCCSc1nc2c(=O)[nH][nH]c(=O)c2n1Cc1ccccc1 | 1.4 | 9.1% | -0.5% | -7.1% | -2.6% | -3.0%[9.22 µM]
Cn1c(=Nc2ccc(N3CCOCC3)cc2)ccc2ccccc21 | 13.1 | -3.8% | 0.6% | -3.2% | -0.5% | 1.2%
Cc1ccc(CCN2CCN=C2Nc2ccccc2)cc1 | -18.8 | -10.3% | nt | nt | 5.7% | -0.5%
O=C(NCC(c1cccnc1)N1CCN(c2ccccc2)CC1)OCc1ccccc1 (configuration not stated) | 22.8 | 5.8% | -7.4% | -13.8% | 15.2% | -3.5%
C[C@@]12CCC3[C@@](CCC4[C@@]3(C)CCC[C@@]4(C)C(=O)Nc3ccc(Cl)cc3)(CC1=O)C2 (some centres not stated) | -3.9 | ? | nt | nt | -0.1% | -3.6%[9.22 µM]
O=C(Nc1ccc(F)cc1)c1cc(-c2ccccn2)nc2c(Cl)cccc12 | 10.3 | -2.6% | -24.4% | 12.6µM* | ? | ?
COc1cc(OC)c(/C=N/NC(N)=S)cc1Br | 6.4 | -19.3% | ? | 8.91µM* | 18.1% | -0.7%
CN(C)S(=O)(=O)c1ccc(C(=O)Nc2nnc(-c3cccs3)o2)cc1 | -19.8 | 2.7% | 1.26µM* | 0.631µM* | ? | -64.5%
CCN1CCN(CCCNC(=O)c2ccc(/C=C3/Sc4ccccc4N(Cc4ccccc4F)C3=O)cc2)CC1 | 28.6 | ? | ? | ? | 14.6µM* | 16.4µM*
CC(C)N(C(=O)COC(=O)c1cccc(N(C)C)c1)c1ccccc1 | -23.0 | 20.3% | -0.9% | 8.2% | 10.7% | -26.5%
Cn1cc(C(=O)N/N=C/c2c(O)ccc3ccccc23)ccc1=O | -1.0 | -2.8% | -5.1% | -13.3% | 25.9µM* | -7.4%
O=C(COC(=O)[C@@H]1CCCN1C(=O)c1cccs1)Nc1ccc(F)cc1[N+](=O)[O-] | 11.5 | 4.5% | -2.2% | 17.0% | -0.5% | -1.9%
Cc1ccc(C(=O)NNC(=O)c2ccncc2)cc1S(=O)(=O)N1CCOCC1 | 0.2 | 3.7% | nt | nt | 1.4% | -7.7%
CCC(C)(C)C1CCC(NC(=O)c2ccc(S(=O)(=O)N3CCOCC3)cc2)CC1 (configuration not stated) | 14.5 | 1.8% | nt | nt | 6.51µM* | -3.2%
COc1cc(NC(=S)Nc2ccccn2)c(OC)cc1Cl | 27.8 | 1.3% | 7.08µM* | 1.26µM* | 0.2% | 0.0%
NC(=O)c1c(NC(=O)c2c(F)cccc2F)sc2c1CCN(Cc1ccccc1)C2 | -26.3 | 10.8% | -6.1% | ? | 25.9µM* | 13.1%
O=C(O)c1ccc(S(=O)(=O)c2ccc3c(c2)C(=O)N(NC(=O)c2ccc(O)cc2)C3=O)cc1 | -6.0 | ? | 10µM* | 6.31µM* | 0.7% | -2.6%
Cc1nn(-c2ccccc2)c(C)c1C(=O)OCC(=O)N1c2ccccc2NC(=O)C1(C)C | 5.9 | ? | -6.7% | -21.2% | 28.9% | -1.8%
